Measured values from the supplement of paper PMC10849652.
About 7,900 targets were measured; listed, in parts, are those with a hit and a random draw of the rest. About 0.6% of all pairs of compound and target were hits.

What was measured:
Assay in all cases: log2 fold change, soluble protein after heating vs DMSO (PISA); higher = thermal stabilisation; K562 cells, 10 uM, 30 min; active = over 0.2 and 3.5 SD of the protein, either way, in both replicates (recomputed)
[1] = compound: CN1CCN(CCOc2cc(OC3CCOCC3)c3c(Nc4c(Cl)ccc5c4OCO5)ncnc3c2)CC1 [saracatinib]
Outline: (§1)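 K562 cells at 2×10^6 cells/mL were treated with 10 μM compound for 30 min. Aliquots were heated for 3 min across 48°C-58°C, pooled, and extracted in PBS with 0.5% NP-40 at 4°C; soluble protein was the supernatant after 21,000xg for 90 min. Soluble protein was quantified by TMTpro 16plex LC-MS/MS with channel sums equalised, and reported as log2 fold change in thermal stability against DMSO controls, with values from duplicates.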

[2] = compound: CN1CCN(c2nc(C3=C(c4c[nH]c5ccccc45)C(=O)NC3=O)c3ccccc3n2)CC1 [sotrastaurin]
Outline: as §1

[3] = compound: CN1CC[C@H](c2c(O)cc(O)c3c(=O)cc(-c4ccccc4Cl)oc23)[C@H](O)C1 [alvocidib]
Outline: as §1

[4] = compound: CN1CCc2c(c3ccccc3n2Cc2ccc(C(=O)NO)cc2)C1 [Tubastatin A]
Outline: as §1

[5] = compound: CNC(=O)C1=CC=CC=C1NC2=NC(=NC=C2Cl)NC3=C(C=C(C=C3)N4CCOCC4)OC
Outline: as §1

[6] = compound: CNC(=O)c1ccc(Nc2ncc(C(F)(F)F)c(NCc3nccnc3N(C)S(C)(=O)=O)n2)cc1 [defactinib]
Outline: as §1

[7] = compound: CNCc1ccc(-c2[nH]c3cc(F)cc4c3c2CCNC4=O)cc1 [rucaparib]
Outline: as §1

[8] = compound: CNc1nc(-c2ccc3c(N)n[nH]c3c2)cc(N2C[C@@H](C(=O)NC3CCCCC3)CC[C@H]2C)n1
Outline: as §1

[9] = compound: COC(=O)N[C@@H](C)CNc1nccc(-c2cn(C(C)C)nc2-c2cc(Cl)cc(NS(C)(=O)=O)c2F)n1 [encorafenib]
Outline: as §1

[10] = compound: COC(=O)[C@H](CCSC)NC(=O)C1=C(C=C(C=C1)NC[C@H](CS)N)C2=CC=CC=C2
Outline: as §1

Measured: log2 fold change

GABPA (UniProt Q06546)
inactive: [1] -0.065 | [2] -0.086 | [3] -0.134 | [4] 0.087 | [5] -0.063 | [6] -0.064 | [7] -0.015 | [8] 0.018 | [9] 0.019 | [10] 0.011

HHEX (UniProt Q03014)
UniProt Q03014, sequence (Q03014 whole entry, looked up): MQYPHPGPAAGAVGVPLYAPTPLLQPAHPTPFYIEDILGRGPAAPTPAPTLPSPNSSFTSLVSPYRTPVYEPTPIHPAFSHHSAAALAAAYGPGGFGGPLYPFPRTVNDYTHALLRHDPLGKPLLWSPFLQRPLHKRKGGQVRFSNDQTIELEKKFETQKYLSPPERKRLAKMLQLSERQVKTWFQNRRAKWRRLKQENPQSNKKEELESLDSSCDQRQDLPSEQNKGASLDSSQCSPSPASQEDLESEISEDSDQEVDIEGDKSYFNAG
inactive: [1] 0.095 | [2] -0.068 | [3] -0.146 | [4] 0.126 | [5] 0.035 | [6] -0.173 | [7] 0.04 | [8] -0.011 | [9] -0.061 | [10] 0.651

GALNT11 (UniProt Q8NCW6)
UniProt Q8NCW6, sequence (Q8NCW6 whole entry, looked up): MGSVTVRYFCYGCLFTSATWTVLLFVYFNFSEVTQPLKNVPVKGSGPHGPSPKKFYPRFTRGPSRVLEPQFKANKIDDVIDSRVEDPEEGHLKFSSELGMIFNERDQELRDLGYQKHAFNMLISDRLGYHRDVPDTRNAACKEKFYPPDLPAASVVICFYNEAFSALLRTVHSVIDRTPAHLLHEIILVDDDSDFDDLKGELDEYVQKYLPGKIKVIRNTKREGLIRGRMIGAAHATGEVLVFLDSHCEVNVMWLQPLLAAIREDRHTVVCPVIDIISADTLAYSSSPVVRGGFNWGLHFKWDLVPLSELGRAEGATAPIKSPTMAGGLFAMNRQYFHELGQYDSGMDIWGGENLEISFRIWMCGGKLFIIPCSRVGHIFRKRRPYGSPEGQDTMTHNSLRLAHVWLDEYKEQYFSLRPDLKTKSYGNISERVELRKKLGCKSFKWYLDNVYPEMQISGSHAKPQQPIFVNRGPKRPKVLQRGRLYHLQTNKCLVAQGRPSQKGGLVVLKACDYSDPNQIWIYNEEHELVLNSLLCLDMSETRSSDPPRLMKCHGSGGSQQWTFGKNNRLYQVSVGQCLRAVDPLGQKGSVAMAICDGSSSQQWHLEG
inactive: [1] -0.025 | [2] -0.024 | [3] 0 | [4] 0.028 | [5] 0.033 | [6] -0.187 | [7] -0.047 | [8] 0.01 | [9] -0.064 | [10] -0.055

IFT74 (UniProt Q96LB3)
inactive: [1] -0.079 | [2] -0.001 | [3] 0.048 | [4] 0.259 | [5] -0.223 | [6] 0.028 | [7] 0.06 | [8] 0.003 | [9] -0.055 | [10] 0.075

HNRNPUL1 (UniProt Q9BUJ2)
UniProt Q9BUJ2, sequence (Q9BUJ2 whole entry, looked up): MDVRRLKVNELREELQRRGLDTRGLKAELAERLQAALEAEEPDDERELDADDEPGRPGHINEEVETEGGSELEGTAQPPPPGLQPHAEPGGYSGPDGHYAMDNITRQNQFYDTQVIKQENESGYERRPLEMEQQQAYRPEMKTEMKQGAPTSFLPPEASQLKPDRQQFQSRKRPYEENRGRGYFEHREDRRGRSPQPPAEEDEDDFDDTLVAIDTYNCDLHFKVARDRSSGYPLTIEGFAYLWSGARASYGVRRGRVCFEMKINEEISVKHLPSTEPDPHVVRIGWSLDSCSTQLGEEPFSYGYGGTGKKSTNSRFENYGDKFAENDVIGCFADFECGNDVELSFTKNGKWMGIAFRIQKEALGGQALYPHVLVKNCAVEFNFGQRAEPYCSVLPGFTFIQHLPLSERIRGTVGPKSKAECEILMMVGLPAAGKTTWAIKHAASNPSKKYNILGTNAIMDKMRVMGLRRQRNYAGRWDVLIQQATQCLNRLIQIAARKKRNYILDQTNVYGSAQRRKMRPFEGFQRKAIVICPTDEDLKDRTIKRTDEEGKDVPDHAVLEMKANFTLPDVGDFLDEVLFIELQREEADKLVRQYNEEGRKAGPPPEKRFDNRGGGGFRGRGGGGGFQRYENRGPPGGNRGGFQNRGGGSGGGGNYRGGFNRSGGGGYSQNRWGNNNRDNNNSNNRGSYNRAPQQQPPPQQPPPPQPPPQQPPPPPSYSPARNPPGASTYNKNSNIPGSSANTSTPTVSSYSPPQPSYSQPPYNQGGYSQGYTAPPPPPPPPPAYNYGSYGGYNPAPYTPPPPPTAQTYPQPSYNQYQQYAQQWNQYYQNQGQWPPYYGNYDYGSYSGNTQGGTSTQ
inactive: [1] -0.016 | [2] 0.039 | [3] 0.082 | [4] 0 | [5] 0.008 | [6] 0.018 | [7] 0.075 | [8] 0.034 | [9] 0.063 | [10] -0.011

GNAI3 (UniProt P08754)
inactive: [1] 0.063 | [2] -0.011 | [3] -0.02 | [4] 0.046 | [5] 0.093 | [6] -0.041 | [7] -0.009 | [8] 0.025 | [9] -0.004 | [10] -0.003

HK2 (UniProt P52789)
UniProt P52789, sequence (P52789 whole entry, looked up): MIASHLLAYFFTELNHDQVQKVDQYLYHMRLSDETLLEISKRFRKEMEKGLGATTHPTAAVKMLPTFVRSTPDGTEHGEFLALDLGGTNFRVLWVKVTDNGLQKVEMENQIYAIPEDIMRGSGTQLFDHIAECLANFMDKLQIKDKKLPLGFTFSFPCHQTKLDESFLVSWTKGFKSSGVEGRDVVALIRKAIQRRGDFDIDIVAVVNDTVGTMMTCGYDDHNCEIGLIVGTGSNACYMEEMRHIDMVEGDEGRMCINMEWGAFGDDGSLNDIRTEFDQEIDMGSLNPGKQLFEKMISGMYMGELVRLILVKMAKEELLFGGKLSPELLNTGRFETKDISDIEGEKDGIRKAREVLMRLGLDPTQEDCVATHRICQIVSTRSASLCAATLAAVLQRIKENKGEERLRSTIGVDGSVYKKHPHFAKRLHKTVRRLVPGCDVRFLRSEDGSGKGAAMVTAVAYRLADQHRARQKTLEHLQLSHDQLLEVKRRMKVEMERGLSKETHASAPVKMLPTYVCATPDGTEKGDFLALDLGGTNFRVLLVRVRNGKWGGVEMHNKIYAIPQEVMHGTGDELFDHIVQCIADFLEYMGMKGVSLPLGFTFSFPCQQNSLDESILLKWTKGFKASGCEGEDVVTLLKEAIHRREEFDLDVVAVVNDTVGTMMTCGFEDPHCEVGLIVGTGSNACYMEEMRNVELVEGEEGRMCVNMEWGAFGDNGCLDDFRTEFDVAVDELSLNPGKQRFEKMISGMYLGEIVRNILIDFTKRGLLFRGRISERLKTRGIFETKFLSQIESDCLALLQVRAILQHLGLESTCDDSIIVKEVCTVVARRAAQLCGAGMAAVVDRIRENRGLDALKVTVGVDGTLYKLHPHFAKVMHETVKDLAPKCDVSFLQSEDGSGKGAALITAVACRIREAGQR
inactive: [1] 0.008 | [2] -0.075 | [3] -0.054 | [4] -0.006 | [6] -0.08 | [7] -0.011 | [8] -0.045 | [9] 0.026 | [10] -0.005
active: [5] -0.334

GNS (UniProt P15586)
inactive: [1] 0.014 | [2] 0.041 | [3] -0.022 | [4] -0.012 | [5] -0.007 | [6] -0.011 | [7] 0 | [8] -0.034 | [9] 0.009 | [10] -0.009

HADHA (UniProt P40939)
active: [8] 0.595
inactive: [1] -0.102 | [2] 0.032 | [3] -0.238 | [4] 0.05 | [5] 0.044 | [6] -0.19 | [7] 0.177 | [9] -0.024 | [10] -0.191

HEATR3 (UniProt Q7Z4Q2)
inactive: [1] -0.045 | [2] -0.167 | [3] -0.128 | [4] 0.109 | [5] -0.054 | [6] -0.048 | [7] 0.081 | [8] -0.006 | [9] -0.028 | [10] -0.006

GATD1 (UniProt Q8NB37)
inactive: [1] 0.077 | [2] 0.057 | [3] -0.084 | [4] 0.06 | [5] -0.079 | [6] 0.001 | [7] -0.004 | [8] -0.022 | [9] 0 | [10] 0.011

HMG20A (UniProt Q9NP66)
inactive: [1] 0.038 | [2] -0.106 | [3] -0.075 | [4] 0.018 | [5] 0.005 | [6] 0.029 | [7] -0.323 | [8] -0.015 | [9] -0.109 | [10] -0.009

FRA10AC1 isoform 3 (UniProt Q70Z53)
UniProt Q70Z53, sequence (Q70Z53 whole entry, looked up): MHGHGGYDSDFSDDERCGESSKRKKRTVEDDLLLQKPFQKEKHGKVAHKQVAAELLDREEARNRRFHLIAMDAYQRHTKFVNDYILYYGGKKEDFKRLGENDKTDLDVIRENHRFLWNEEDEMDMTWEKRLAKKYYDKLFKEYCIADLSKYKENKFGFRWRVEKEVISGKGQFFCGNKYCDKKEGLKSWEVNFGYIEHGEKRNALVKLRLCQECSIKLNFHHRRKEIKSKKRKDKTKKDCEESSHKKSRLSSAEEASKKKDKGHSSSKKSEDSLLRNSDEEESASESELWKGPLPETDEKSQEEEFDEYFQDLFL
inactive: [1] 0.125 | [2] 0.133 | [3] 0.132 | [4] -0.023 | [5] -0.01 | [6] 0 | [7] -0.035 | [8] -0.196 | [9] -0.103 | [10] -0.067

FLNA (UniProt P21333)
inactive: [1] -0.076 | [2] -0.161 | [3] -0.017 | [4] 0.052 | [5] 0.106 | [6] -0.042 | [7] 0.1 | [8] 0.017 | [9] 0.089 | [10] -0.053

HIST2H2BF isoform 2 (UniProt Q5QNW6)
inactive: [1] -0.084 | [2] 0.074 | [3] 0.144 | [4] 0.093 | [5] -0.044 | [6] 0.313 | [7] 0.325 | [8] 0.039 | [9] 0.015 | [10] 0.05

IFRD1 (UniProt O00458)
inactive: [1] 0.026 | [2] 0.242 | [3] 0.064 | [4] 0.089 | [5] 0.042 | [6] -0.003 | [8] -0.042 | [9] 0.038 | [10] 0.006
active: [7] -0.46

IGF2BP2 (UniProt Q9Y6M1)
UniProt Q9Y6M1, sequence (Q9Y6M1 whole entry, looked up): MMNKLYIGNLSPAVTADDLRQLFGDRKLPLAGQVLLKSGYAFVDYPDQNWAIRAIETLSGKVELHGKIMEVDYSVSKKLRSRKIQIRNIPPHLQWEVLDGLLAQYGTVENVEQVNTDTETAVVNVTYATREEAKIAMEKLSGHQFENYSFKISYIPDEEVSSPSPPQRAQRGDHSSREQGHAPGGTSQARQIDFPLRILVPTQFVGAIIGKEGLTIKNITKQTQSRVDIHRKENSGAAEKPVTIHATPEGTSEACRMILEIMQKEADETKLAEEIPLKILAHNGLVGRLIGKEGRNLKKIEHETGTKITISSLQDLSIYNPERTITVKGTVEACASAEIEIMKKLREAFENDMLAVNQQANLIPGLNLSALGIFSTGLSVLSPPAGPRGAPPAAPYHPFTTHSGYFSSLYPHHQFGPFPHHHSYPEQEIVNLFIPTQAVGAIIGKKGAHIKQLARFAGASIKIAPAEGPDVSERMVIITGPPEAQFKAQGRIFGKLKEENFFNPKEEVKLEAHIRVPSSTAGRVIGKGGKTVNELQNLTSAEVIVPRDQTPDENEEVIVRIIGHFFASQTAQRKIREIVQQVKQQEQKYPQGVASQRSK
inactive: [1] -0.122 | [2] -0.035 | [3] 0.209 | [4] 0.168 | [5] 0.044 | [6] 0.147 | [7] 0.446 | [8] 0.145 | [9] 0.106 | [10] -0.066

HSD17B12 (UniProt Q53GQ0)
UniProt Q53GQ0, sequence (Q53GQ0 whole entry, looked up): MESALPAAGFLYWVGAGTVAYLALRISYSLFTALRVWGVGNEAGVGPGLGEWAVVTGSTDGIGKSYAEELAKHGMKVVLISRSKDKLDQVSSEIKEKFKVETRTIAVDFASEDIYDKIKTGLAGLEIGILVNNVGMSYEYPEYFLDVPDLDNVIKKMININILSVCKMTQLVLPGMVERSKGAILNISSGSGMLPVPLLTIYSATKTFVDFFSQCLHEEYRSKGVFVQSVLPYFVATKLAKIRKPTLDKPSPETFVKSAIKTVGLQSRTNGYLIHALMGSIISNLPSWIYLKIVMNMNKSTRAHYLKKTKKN
inactive: [1] -0.037 | [2] 0.151 | [3] -0.082 | [4] -0.007 | [5] 0.005 | [6] -0.024 | [7] -0.043 | [8] 0.038 | [9] 0.027 | [10] 0.013

H2AZ1 (UniProt P0C0S5)
UniProt P0C0S5, sequence (P0C0S5 whole entry, looked up): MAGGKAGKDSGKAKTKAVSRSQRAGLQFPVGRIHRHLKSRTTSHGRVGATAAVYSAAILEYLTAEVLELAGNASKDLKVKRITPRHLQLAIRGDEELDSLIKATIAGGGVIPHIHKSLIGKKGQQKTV
inactive: [1] -0.082 | [2] 0.067 | [3] 0.093 | [4] -0.017 | [5] -0.102 | [6] 0.259 | [7] 0.396 | [8] -0.014 | [9] 0.107 | [10] 0.105

GLA (UniProt P06280)
inactive: [1] 0.056 | [2] -0.027 | [3] -0.008 | [4] -0.027 | [5] -0.02 | [6] 0.008 | [7] 0.04 | [8] -0.043 | [9] -0.022 | [10] 0.059

HRC (UniProt P23327)
inactive: [1] 0.063 | [2] 0.057 | [3] 0.02 | [4] -0.125 | [5] 0.009 | [6] -0.011 | [7] 0.01 | [8] -0.057 | [9] -0.066 | [10] 0.043

FBXO3 (UniProt Q9UK99)
inactive: [1] 0.029 | [2] 0.049 | [3] -0.048 | [4] 0.157 | [5] -0.051 | [6] 0.072 | [7] 0.016 | [8] -0.076 | [9] 0.018 | [10] -0.005

HNRNPC isoform 2 (UniProt P07910)
inactive: [1] -0.067 | [2] -0.035 | [3] 0.04 | [4] 0.219 | [5] 0.033 | [6] 0.054 | [7] 0.392 | [8] 0.115 | [9] 0.148 | [10] 0.071

HDHD2 (UniProt Q9H0R4)
inactive: [1] -0.004 | [2] -0.077 | [3] -0.028 | [4] -0.016 | [5] -0.017 | [6] 0 | [7] -0.049 | [8] -0.048 | [9] 0.016 | [10] -0.018

FUCA1 (UniProt P04066)
UniProt P04066, sequence (P04066 whole entry, looked up): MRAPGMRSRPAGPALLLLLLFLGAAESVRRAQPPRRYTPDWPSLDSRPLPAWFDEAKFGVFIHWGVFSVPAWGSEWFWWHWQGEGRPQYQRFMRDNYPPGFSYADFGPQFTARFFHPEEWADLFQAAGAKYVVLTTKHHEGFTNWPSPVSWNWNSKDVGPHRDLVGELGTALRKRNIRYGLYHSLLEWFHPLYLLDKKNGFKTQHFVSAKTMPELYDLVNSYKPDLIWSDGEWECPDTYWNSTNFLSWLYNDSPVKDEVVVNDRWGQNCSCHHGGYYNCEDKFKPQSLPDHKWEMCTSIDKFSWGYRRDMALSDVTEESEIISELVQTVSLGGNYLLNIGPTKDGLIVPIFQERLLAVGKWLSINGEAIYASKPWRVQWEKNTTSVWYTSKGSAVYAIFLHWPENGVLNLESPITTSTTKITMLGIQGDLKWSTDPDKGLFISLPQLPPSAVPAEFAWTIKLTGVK
inactive: [1] 0.038 | [2] -0.048 | [3] 0.059 | [4] -0.035 | [5] -0.015 | [6] -0.032 | [7] -0.186 | [8] 0.023 | [9] 0 | [10] 0.014

GDI1 (UniProt P31150)
UniProt P31150, sequence (P31150 whole entry, looked up): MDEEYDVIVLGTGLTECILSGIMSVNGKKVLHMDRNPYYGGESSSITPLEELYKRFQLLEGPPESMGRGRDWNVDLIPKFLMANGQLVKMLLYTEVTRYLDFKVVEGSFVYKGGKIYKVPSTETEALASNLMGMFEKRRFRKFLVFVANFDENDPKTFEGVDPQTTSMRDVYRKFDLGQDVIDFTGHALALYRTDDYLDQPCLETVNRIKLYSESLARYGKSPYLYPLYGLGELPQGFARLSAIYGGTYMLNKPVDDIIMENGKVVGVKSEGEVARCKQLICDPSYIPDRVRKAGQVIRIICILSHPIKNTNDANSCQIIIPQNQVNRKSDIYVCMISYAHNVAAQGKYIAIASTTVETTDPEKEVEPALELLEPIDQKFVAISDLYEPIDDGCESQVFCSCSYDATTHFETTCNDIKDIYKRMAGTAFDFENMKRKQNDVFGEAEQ
inactive: [1] 0.017 | [2] 0.012 | [3] -0.067 | [4] -0.025 | [5] 0.012 | [6] -0.046 | [7] -0.042 | [8] -0.015 | [9] 0.006 | [10] 0.009

HIP1 (UniProt O00291)
inactive: [1] 0.078 | [2] -0.079 | [3] -0.102 | [4] 0.038 | [5] 0.008 | [6] -0.001 | [7] 0.065 | [8] -0.024 | [9] -0.048 | [10] -0.001

GABARAPL1 isoform 2 (UniProt Q9H0R8)
inactive: [1] -0.057 | [2] 0 | [3] -0.019 | [4] 0.08 | [5] 0.023 | [6] -0.011 | [7] -0.079 | [8] -0.006 | [9] -0.004 | [10] -0.058

GLYR1 (UniProt Q49A26)
inactive: [1] 0.007 | [2] 0.028 | [3] 0.14 | [4] -0.077 | [5] 0.021 | [6] -0.029 | [7] 0.211 | [8] 0.04 | [9] -0.044 | [10] -0.033

HEXB (UniProt P07686)
inactive: [1] 0 | [2] 0.029 | [3] -0.004 | [4] -0.101 | [5] 0.017 | [6] -0.002 | [7] -0.078 | [8] -0.033 | [9] 0.01 | [10] -0.001
